From PubChem BioAssay AID1497 (Sanford-Burnham Center for Chemical Genomics, 2009)
The campaign covered roughly 93,000 compounds. About 500 (0.54%) were called active. What follows is part of a selection rich in actives, with near analogues and random picks from the rest. A number with no mark means an inactive call.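 Rule for the calls: active = primary inhibition of 50% or more at 10 µM, then 40% or more on retest; inactive = the rest.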

molecular target: Integrin beta-2 (Homo sapiens) + Integrin alpha-M (Homo sapiens) (UniProt P05107+P11215); test: inhibitors of CD11b/CD18 adhesion to fibrinogen, primary screen, K562 cells, luminescence (AID 1497); settings: ATPlite luminescence, at 10 µM, stronger effect = higher value, Mn2+ added to activate the integrin
Sequence (P05107 whole entry, looked up, other chains not shown): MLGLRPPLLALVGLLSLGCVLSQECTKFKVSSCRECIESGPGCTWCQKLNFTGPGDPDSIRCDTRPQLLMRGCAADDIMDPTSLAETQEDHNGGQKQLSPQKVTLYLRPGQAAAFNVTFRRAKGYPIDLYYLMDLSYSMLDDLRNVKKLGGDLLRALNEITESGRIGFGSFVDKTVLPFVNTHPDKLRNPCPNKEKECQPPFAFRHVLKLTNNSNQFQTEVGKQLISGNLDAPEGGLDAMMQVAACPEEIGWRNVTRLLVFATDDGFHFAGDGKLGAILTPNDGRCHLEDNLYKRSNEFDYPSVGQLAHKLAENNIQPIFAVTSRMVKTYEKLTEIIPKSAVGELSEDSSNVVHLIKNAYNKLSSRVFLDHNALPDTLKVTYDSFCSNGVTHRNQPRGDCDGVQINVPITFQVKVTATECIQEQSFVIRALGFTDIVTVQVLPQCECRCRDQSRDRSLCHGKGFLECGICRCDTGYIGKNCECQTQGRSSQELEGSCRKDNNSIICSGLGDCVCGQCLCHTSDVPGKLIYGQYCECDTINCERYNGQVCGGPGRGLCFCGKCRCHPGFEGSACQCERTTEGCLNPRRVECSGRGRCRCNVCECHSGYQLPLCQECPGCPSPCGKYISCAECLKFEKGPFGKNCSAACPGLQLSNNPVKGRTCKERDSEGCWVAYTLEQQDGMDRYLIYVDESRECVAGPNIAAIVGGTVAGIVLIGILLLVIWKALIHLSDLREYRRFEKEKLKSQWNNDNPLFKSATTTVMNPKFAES

| Structure (SMILES) | inhibition |
| --- | --- |
| CCCc1c(C)nc2c(Br)cccc2c1Cl | 13.2% |
| COc1ccc([N+](=O)[O-])cc1NC(=O)C(C)OC(=O)C1c2ccccc2Oc2ccccc21 (stereo not drawn) | 26.5% |
| O=C(NCC1CCCO1)/C(=C/c1ccc(Cl)cc1)NC(=O)c1ccccc1 (stereo not drawn) | 2.4% |
| CCCn1c(N)c(C(=O)CSc2nnc(-c3cccnc3)n2-c2ccc(C)cc2C)c(=O)[nH]c1=O | -8.1% |
| COc1ccc2nc(SCc3ccccc3)nc(C)c2c1 | 1.5% |
| O=C(NCCN1CCOCC1)c1cc(Sc2cccc(Cl)c2)nc2ccccc12 | 4.4% |
| COc1ccc(NC(=O)c2ccc(OC)cc2)cc1 | -5.7% |
| Cc1c(Cl)cccc1NC(=O)Nc1ccc(C(=O)N2CCCC2)cc1 | 9.6% |
| Cc1cc[n+](-c2[nH]c(=O)sc2/C=N/NC(=O)c2ccccc2[O-])cc1C | -4.4% |
| CCC(=O)NC(Nc1nc2ccc(C)cc2s1)(C(=O)OC)C(F)(F)F (stereo not drawn) | -4.9% |
| CCc1ccc2oc(-c3ccc(N)cc3)nc2c1 | 62.3% (active) |
| COc1ccc(Br)cc1CN(C)CC(=O)Nc1cc([N+](=O)[O-])ccc1OC | 33.8% |
| CSCC[C@H](NC(=O)OC(C)(C)C)C(=O)N/N=C/c1cc2ccc(C)cc2nc1Cl | 23.4% |
| O=C(Cc1coc2ccc3ccccc3c12)NCc1cccs1 | -3.3% |
| Cc1ccc(N/N=C2\COC(C)(C)CC2=O)cc1 | 4.6% |
| Cc1nc2ccccc2cc1OCc1ccc(F)cc1 | 98.8% (active) |
| CCOc1ccc(NC(=O)c2ccccc2NS(C)(=O)=O)cc1 | -19.4% |
| O=[N+]([O-])c1ccc(N2CCN(S(=O)(=O)c3ccccc3)CC2)cc1N1CCc2ccccc2C1 | -22.4% |
| CCCN1CNC(=S)N(CCc2ccccc2)C1 | -28.3% |

| Structure (SMILES) | inhibition |
| --- | --- |
| Nc1nc(CC(=O)CSc2ccc(Cl)cc2)nc(Nc2ccc(F)cc2)n1 | -3.1% |
| Cc1ccc(-n2nc3cc(Cl)c(NC(=O)c4ccco4)cc3n2)cc1 | 3.9% |
| N#C/C(=C(/O)COC(=O)COc1ccc(Cl)cc1)c1nc2ccccc2[nH]1 | 1.5% |
| Cc1cccc(-n2c(C)cc(/C=N\NC(=O)c3cccs3)c2C)c1 | 37.3% |
| COc1ccc(/C=C2/C(=O)OCc3cc(OC)c(OC)cc32)c(OC)c1 | 0.8% |
| Cc1ccccc1C(CC(=O)c1cccs1)C(C#N)C#N (stereo not drawn) | -1.8% |
| O=C(Oc1ccc([N+](=O)[O-])cc1)c1ccc(Cl)c(S(=O)(=O)N2CCCCC2)c1 | 8.6% |
| Cc1c(Br)c([N+](=O)[O-])nn1CC(=O)Nc1sc2c(c1C(=O)OC(C)C)CCC(C)C2 (stereo not drawn) | -9.3% |
| Fc1ccc2[nH]c3c(N4CCSCC4)ncnc3c2c1 | 81.7% (active) |
| CCN(c1ccc(NC(=O)COC(=O)CCc2nc3ccccc3n2-c2ccccc2)cc1)C(C)C | 15.2% |
| Cc1ccc2nc(SCc3cn4c(C)cc(C)nc4n3)[nH]c2c1 | -5.6% |
| CCn1c2ccccc2c2cc(NC(=O)COC(=O)c3ccccc3Br)ccc21 | 2.2% |
| COc1ccc(C2c3c(C)nn(-c4ccccc4)c3NC(=O)N2c2ccccc2)cc1 (stereo not drawn) | 2.6% |
| Cc1nn(-c2ccccc2)c(Cl)c1/C=C/C(=O)c1ccc(O)cc1 | 25.9% |
| Cc1nnc(NC(=O)Cn2c(=O)sc3ccccc32)s1 | -2.7% |
| COc1cc(OC)c(C(=O)OC(C)C(=O)Nc2cc(C(F)(F)F)ccc2Cl)cc1OC (stereo not drawn) | 26.7% |
| CCCCn1c(=O)c(CCC(=O)OCC(=O)Nc2ccc(C)c(Cl)c2)nc2ccccc21 | 6.4% |
| COc1ccc(CCNC(=O)CSc2nc(-c3ccc(OC)c(OC)c3)ccc2C#N)cc1 | 18.5% |
| CC(C)(C)OC(=O)N/N=C/c1ccc(C(=O)O)cc1 | -1.8% |
